Assay outcomes as filed in PubChem.
An excerpt weighted towards active compounds, which were near 2.9% of everything screened.
Hck-Nef inh – inhibitors of human Hck kinase activated by Nef; P08631; Recombinant Hck-YEEI plus Nef, Z-Lyte FRET kinase assay; inhibition, % at 20 µM; 220,000 tested, 0.68% active;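 active = Hck-Nef kinase inhibition above about 50%, limit read from the data; inactive = inhibition below that limit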
Bim-Mcl-1 – disrupts Bim peptide binding to human Mcl-1; Q07820; Bead-based flow cytometry, Bim peptide-Mcl-1 binding; inhibition, % at 10 µM; 190,000 tested, 0.1% active; AID 1009; in the data active = inhibition above about 40%
Target sequence (Q07820 whole entry, looked up): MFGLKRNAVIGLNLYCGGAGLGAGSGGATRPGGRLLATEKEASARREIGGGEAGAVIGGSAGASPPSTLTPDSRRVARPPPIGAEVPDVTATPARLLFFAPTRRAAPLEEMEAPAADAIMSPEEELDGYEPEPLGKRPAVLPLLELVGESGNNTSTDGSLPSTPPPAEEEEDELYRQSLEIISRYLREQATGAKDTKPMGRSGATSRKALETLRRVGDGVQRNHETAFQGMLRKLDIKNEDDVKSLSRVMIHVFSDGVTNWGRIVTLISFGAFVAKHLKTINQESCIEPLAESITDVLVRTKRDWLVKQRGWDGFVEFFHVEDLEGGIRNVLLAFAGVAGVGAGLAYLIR
14-3-3 Bad PPI – disrupts binding of bovine 14-3-3 zeta to phospho-Bad peptide; AID 781; inhibition, % at 21.7 µM; 220,000 tested, 0.71% active; P63103; TR-FRET 14-3-3zeta/Dy647-pBad peptide displacement, 1 h;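 active = inhibition above about 70%, limit read from the data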
Mcl1 Noxa PPI – Mcl-1/Noxa interaction inhibition; inhibition, % at 21.7 µM; TR-FRET Mcl-1/Noxa peptide binding, 2 h; 220,000 tested, 1.5% active; Q07820;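 active = compounds that cut the protein-peptide binding signal by more than 50% relative to plate controls in a single-dose test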;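 also: His-tagged Mcl-1 with rhodamine Noxa BH3 peptide and terbium anti-His antibody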
Mcl1-Bid inh – Mcl-1/Bid interaction inhibition; Q07820; TR-FRET Mcl-1/Bid-Dy647 peptide binding, 1536-well; inhibition, % at 21.7 µM; 220,000 tested, 0.97% active;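 active = compounds that cut the binding signal by more than half at the single screening dose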;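 also: His-tagged Mcl-1 with europium anti-His antibody binding Bid BH3 peptide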
Pf gamet viab – P. falciparum stage V gametocyte viability inhibition. P. falciparum stage V gametocytes, ATP luminescence, 24 h. inhibition, % at 10.9 µM. 150,000 tested, 0.065% active;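 active = inhibition above the mean plus 3 SD of compounds within the control limits, set per campaign, cut at about 38% in these data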
A number is an active result; 0 = inactive; - = no result given.

SMILES	Hck-Nef inh	Bim-Mcl-1	14-3-3 Bad PPI	Mcl1 Noxa PPI	Mcl1-Bid inh	Pf gamet viab
NC1=NC(=O)/C(=C\c2ccco2)S1	0	-	0	56.9	0	0
CCn1cc(C2C3=C(CC(C)(C)CC3=O)N(c3ccc(C)cc3)C3=C2C(=O)CC(C)(C)C3)c(C)n1	-	-	-	-	-	0
O=C(CN1CCC(N2CCCCC2)CC1)N1CCCc2ccccc21	0	0	86.9	0	0	-
Cc1ccc(OCc2ccc(C(=O)Nc3nc4ccccc4n3Cc3ccccc3)o2)c([N+](=O)[O-])c1	0	0	0	0	68.0	-
CCOCCCNC1=C(Cl)C(=O)c2ccccc2C1=O	0	-	0	63.9	0	0
C#CCOCCOCCOCCNc1nc(N2CCN(C(=O)[C@H](Cc3ccc(O)cc3)n3cc(CCO)nn3)CC2)nc(N2CCN(C(=O)[C@H](Cc3ccc(O)cc3)n3cc(CCO)nn3)CC2)n1	0	0	73	0	0	-
O=S(=O)(Nc1cc(Sc2cccc3cccnc23)c(O)c2ccccc12)c1ccccc1	0	0	0	68	0	0
CCC(C)[C@H](NC(=O)NCCC1=CCCCC1)C(=O)O (some centres undefined)	0	-	0	0	0	0
Cc1ccc(NC(=O)c2noc3c2CCC3)cc1C	0	0	0	53.6	0	0
CN(C)CC(C)(C)CNC(=O)C1CCN(Cc2ccccc2O)CC1	0	0	0	0	58.5	-
COc1ccc(S(=O)(=O)N2CCc3ccccc3C2)cc1	0	0	0	0	0	0
S=C(NCC1CCCO1)N1CCN(Cc2ccccc2)CC1 (centres undefined)	0	0	70.4	0	0	0
COC(=O)c1cccc(OCC(O)Cn2cnc3cc(C)c(C)cc32)c1 (centres undefined)	0	0	0	0	0	0
CCCCNC(=S)Nc1ccccc1Cc1ccccc1	0	0	0	0	0	0
CC(/C=N/NC(=O)c1cc(-c2cccn2C)n[nH]1)=C\c1ccccc1	0	-	95	0	0	0
CC1=CC2=NC(=O)/C(=C/c3cccn3Cc3ccccc3)C(=N)N2O1	0	-	0	0	0	0
Cc1ccc(SCC(=O)NN=C2CCN(C)CC2)cc1	0	0	0	0	0	0
Cc1ccc(S(=O)(=O)Nc2ccc(Br)cc2/C=N/n2cnnc2)cc1	0	0	0	0	0	-
COc1cccc(CNC(=O)C2CCN(S(=O)(=O)N3CCCCC3)CC2)c1	0	0	0	0	91.8	-
O=C1OC(c2ccccc2)/C(=C(/O)c2ccc(Cl)cc2)C1=O (centres undefined)	0	0	71	0	0	-
COc1cc(/C=C2\SC(=O)N(CCNC(=O)c3sc4cc(F)ccc4c3Cl)C2=O)cc(OC)c1OC	54.8	0	0	0	0	0
CC(C)n1c(=S)[nH]c2scc(-c3cccs3)c2c1=O	98	-	0	73	0	0
CC(C)(C)c1nc(NCCN2CCOCC2)c2nnn(Cc3ccccc3Cl)c2n1	0	41	0	0	0	-
N#CC(C#N)=c1ccc2c(c1)N1C(c3ccccc3)=CC(c3ccccc3)C3CCCCC31N=2 (centres undefined)	0	-	0	0	0	0
COC(=O)c1ccc(C(=O)OC)c(N)c1	86	0	0	0	0	-
SMILES	Hck-Nef inh	Bim-Mcl-1	14-3-3 Bad PPI	Mcl1 Noxa PPI	Mcl1-Bid inh	Pf gamet viab
Cc1ccc(CSc2ncnc3onc(C)c23)cc1	0	-	0	0	0	0
CC1=C/C(=C\c2ccc(Br)o2)C(=O)O1	0	0	0	71.2	0	-
CC(CSc1nnnn1-c1ccccc1)Cn1c(N2CCN(C)CC2)nc2c1c(=O)[nH]c(=O)n2C (centres undefined)	0	0	0	52	0	0
Cc1c(OCc2ccc(C(=O)O)cc2)ccc2c(-c3ccccc3)cc(=O)oc12	0	-	0	0	0	0
N#Cc1cc(-c2ccccc2)[nH]c1-c1nccc2ccccc12	0	-	0	0	0	-
O=C(CNc1cccc2ccccc12)N/N=C/C=C/c1ccco1	0	0	0	0	0	0
COc1cc(NC(=O)c2cccs2)c(C(=O)OCC(=O)NCc2ccco2)cc1OC	0	0	0	63.4	0	-
CCc1ccc(OCC(=O)N/N=C(\C)c2ccc3c(c2)OCCO3)cc1	0	0	0	0	0	-
O=C(N/N=C/c1ccc2c(c1)OCO2)c1sc2cccc(Cl)c2c1Cl	0	0	0	0	0	0
